TDP1 cell CPT – growth inhibition of DT40 Tdp1-/-;hTDP1 cells with camptothecin (screen for TDP1 inhibitors); AID 686979; chicken DT40 Tdp1-/-;hTDP1 cells + 20 nM CPT, ATP luminescence, 48 h; 420,000 compounds, 12% hits; Potency, µM (titrated, usually from 46.2 µM), for the others: at the top dose activity change, negative = growth inhibition, usual class: inhibitors; note: potency is the fitted concentration of half-maximal effect; % is set by controls: 0 for no effect and ±100 for the full control effect; nearly all actives have a fitted effect of over 55% in size
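Cell growth measured by CellTiter-Glo luminescence after a minimum 48 h, 37 C compound exposure with 20 nM CPT in Tdp1-knockout DT40 cells stably expressing hTDP1, seeded 400/well; qHTS titration format.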
DT40 TDP1 no CPT – qHTS for Inhibitors of human tyrosyl-DNA phosphodiesterase 1 (TDP1): qHTS in cells in absence of CPT; DT40 Tdp1-/- hTDP1 cells, no CPT, ATP luminescence, 48 h; 420,000 compounds, 15% hits; Potency, µM (series often up to 46.2 µM), inactives show top-dose activity change, negative = growth inhibition, actives largely listed as inhibitors; note: potency is the fitted concentration of half-maximal effect; % is set by controls: 0 for no effect and ±100 for the full control effect; nearly all actives have a fitted effect of over 55% in size
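Seeded 400 DT40-hTDP1 cells/well (vehicle DMSO, no 20 nM CPT); pinned compounds; ≥48 hr at 37 °C; CellTiter-Glo luminescence as viability measure.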
TDP1 block – TDP1 (human) enzyme inhibition | 350,000 compounds, 0.28% hits | recombinant TDP1, AlphaScreen DNA substrate cleavage | Potency, µM (highest dose often 130 µM), inactives show top-dose activity change, negative = inhibition, hits mostly inhibitors | Q9NUW8; note: potency is the fitted concentration of half-maximal effect; % is set by controls: 0 for no effect and ±100 for the full control effect; nearly all actives have a fitted effect of over 40% in size
Target sequence (Q9NUW8 whole entry, looked up): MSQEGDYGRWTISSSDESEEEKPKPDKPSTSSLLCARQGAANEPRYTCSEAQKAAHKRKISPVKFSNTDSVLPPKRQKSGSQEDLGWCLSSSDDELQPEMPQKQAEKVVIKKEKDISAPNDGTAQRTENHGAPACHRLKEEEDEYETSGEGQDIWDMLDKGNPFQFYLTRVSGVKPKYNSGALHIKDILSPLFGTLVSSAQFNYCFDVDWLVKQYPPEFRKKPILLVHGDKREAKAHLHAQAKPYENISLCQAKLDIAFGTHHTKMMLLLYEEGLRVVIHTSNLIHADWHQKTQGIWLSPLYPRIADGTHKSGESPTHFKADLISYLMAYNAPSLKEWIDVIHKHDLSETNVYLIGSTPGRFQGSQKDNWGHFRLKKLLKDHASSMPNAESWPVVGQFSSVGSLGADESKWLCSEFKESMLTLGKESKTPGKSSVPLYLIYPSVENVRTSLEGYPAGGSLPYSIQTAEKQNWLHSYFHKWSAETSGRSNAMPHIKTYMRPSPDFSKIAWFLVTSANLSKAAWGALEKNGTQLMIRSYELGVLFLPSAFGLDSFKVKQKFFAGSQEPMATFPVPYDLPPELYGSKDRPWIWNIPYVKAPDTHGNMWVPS
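Tdp1 1 nM final; 15 min RT w/ cpd; substrate 15 nM, 5 min; beads 10 ug/ml, 10 min; AlphaScreen read. Neg ctrl: no enzyme.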
IL-1B inflam inh – inhibitors of inflammasome signaling (IL-1 beta secretion); THP-1 LPS/ATP IL-1B secretion, AlphaLISA, 16 h; stronger effect = lower value; activity change, % at 57.5 µM; 360,000 compounds, 4.7% hits; AID 743279; in the data active = activity change below about -50%; inconclusive = mostly about -30% to -49%; note: % is set by controls: 0 for no effect and ±100 for the full control effect
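Secreted IL-1B measured by AlphaLISA bead assay after 16 h compound exposure of THP-1 cells; compounds (final up to 57.5 uM) added 1 h before LPS (250 ng/mL) and ATP (1.25 mM) stimulation; lower signal means less secretion.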
HepG2 viability – counter-screen for TGF-b inhibitors: cytotoxicity in HepG2 cells; HepG2 CAGA-GFP viability, ATP luminescence, 18 h; Potency, µM (series often up to 46.1 µM), without a hit: at the highest dose activity change, negative = cytotoxicity, usual class: cytotoxic; 410,000 compounds, 0.76% hits; AID 588856; note: potency is the fitted concentration of half-maximal effect
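HepG2 CAGA-GFP cells (1000/well, DMEM with 1% FBS) received compound, then TGF-beta at 500 pg/mL final, and were incubated 18 hours at 37 degrees C. Viability was read by CellTiter-Glo luminescence. Media-only wells were set as complete cell-killing and DMSO as no toxicity.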
TGFb inhibitor – inhibitors of TGF-b signaling | HepG2 CAGA-GFP TGF-b/SMAD3 reporter, GFP fluorescence, 18 h; TGF-beta stimulated, 500 pg/mL final | 410,000 compounds, 1.2% hits | Potency, µM (top dose mostly 46.1 µM), for the others: at the top dose activity, negative = inhibition, actives largely listed as inhibitors | AID 588855; note: potency is the fitted concentration of half-maximal effect; % is set by controls: 0 for no effect and ±100 for the full control effect; nearly all actives have a fitted effect of over 65% in size
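Inhibition was scored as loss of TGF-beta-induced (500 pg/mL final, 18 hours, 37 degrees C) GFP in HEPG2 cells carrying a CAGA-GFP reporter, in DMEM with 1% FBS. Well GFP was summed per cell; Activity was normalised to unstimulated and stimulated DMSO wells, then concentration-response fitting.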
Starred values were filed as active, the others as inactive; ? = inconclusive; . = no result given; ! = not confirmed by another sample; [ ] = dose if it differs, or a comment. In the library only some 19% were active in any assay of this set; here they are far more common. Unless noted, calls come from the whole dose curve; as a rule, active = well fitted curve in the direction sought with a large enough effect; inconclusive = small, poorly fitted or top-dose-only effect, or another doubt; inactive = no such curve, though single readings can be large; an effect the other way counts as inactive or inconclusive.

SMILES	TDP1 cell CPT	DT40 TDP1 no CPT	TDP1 block	IL-1B inflam inh	HepG2 viability	TGFb inhibitor
CC(=O)N1CCOc2ccc(S(=O)(=O)NCc3ccc(F)cc3)cc21	-4.2%	18.5%	44.7µM*	39.7	2.5%	6.2%
COCc1cc(C)nc(SCC(=O)Nc2cccc(C)c2C)c1C#N	-21.0%	-5.2%	-2.6%	16.6	7.3%	1.2%
Cc1nc2ccc(C(=O)Nc3ccc4nc[nH]c4c3)cc2[nH]1	21.4%	-0.7%	.	13.2	2.9%	-0.5%
COc1ccc(Cn2c(-c3ccc(OC)c(O)c3)nc3ccccc32)cc1O	?	?	0.0%	-23.8	-4.2%	-7.7%
O=S(=O)(Nc1ccc(-c2ccc(N3CCCC3)nn2)cc1)c1cccc(C(F)(F)F)c1	?	?	3.0%	.	-17.4%	?
Cc1ccc(NC(=O)CSc2nc(-c3ccccc3Cl)nc3cc(=O)[nH]n23)c(C)c1	?	?	-5.3%	.	-5.3%	-23.6%
CCN(CC)c1ccc(/C=N/NC(=O)Cc2cccs2)c(O)c1	4.61µM*	5.17µM*	2.6%	66.0	-20.9%	15.5%
COc1ccc(OC)c(CNC(=O)CCCn2ccc3cc(S(=O)(=O)N4CCCC4)ccc32)c1	14.6µM*	?	4.2%	2.1	-5.4%	-0.8%
O=C(CCSc1ccc(Cl)cc1)N1CCN(S(=O)(=O)c2ccccc2)CC1	20.6µM*	18.4µM*	-2.5%[56.1 µM]	-13.3	-14.9%	-40.1%
CCCn1c(-c2ccc(F)cc2)nc2c(NCCCN(CC)CC)nc(C)nc21	.	.	9.9%	.	.	.
Cc1ccc(N2CC(c3nnc(Cc4ccc(Cl)cc4)o3)CC2=O)cc1 (centres undefined)	?	?	5.0%	.	-15.0%	-13.4%
Cc1cc2ccccc2c[n+]1C	0.7%	-14.3%	.	.	2.4%	-1.0%
O=c1oc2ccccc2n1CCn1c2ccccc2c2nc3ccccc3nc21	16.4µM*	5.8µM*	-3.1%	-21.0	-9.7%	19.0%
CCOC(=O)[C@]12CCC=C1N(Cc1ccco1)C(=O)[C@H](CC(=O)NCc1cccc3ccccc13)C2	-15.7%	-16.7%	.	-13.6	.	.
CCOc1ccc(Nc2cc(C)c3ccccc3n2)cc1	?	?	.	0.0	-38.3%	?
COc1cccc(-c2nc(NC(C)(C)C)c3ccccc3n2)c1O	?	20.6µM*	5.9%	-51.5*	-18.6%	-51.6%
CC(C)(C)OC(=O)NCc1ccc(NC(=O)c2nc[nH]c2C(=O)NCCNC(=O)c2[nH]cnc2C(=O)Nc2ccc(CNC(=O)OC(C)(C)C)cc2)cc1	14.6µM*	18.4µM*	-0.3%	60.5	1.5%	7.9%
COc1ccc(/C=C/C(=O)NC(C)C)cc1Br	16.6%	-4.7%	2.6%	-9.8	-2.2%	0.9%
CC(C)c1nn2c(=O)cc(COC(=O)c3ccccc3NC(=O)COc3ccccc3)nc2s1	5.1%	?	3.8%	.	2.7%	2.3%
Brc1ccc(CNc2nc3ccccc3n2CCN2CCCCC2)cc1	?	23.1µM*	3.6%	?	-74.4%	?
C=CCN(C(=O)CCc1ccccc1OC)c1nc(-c2ccc(S(C)(=O)=O)cc2)cs1	16.4µM*	9.2µM*	.	-56.8*	4.47µM*	0.9%
N#Cc1ccc2c(c1)nnn2-c1ccccc1	7.1%	-1.3%	.	.	-28.2%	0.0%
Cc1ccccc1-c1noc(CCC(=O)Nc2cccc(C)c2C)n1	-10.3%	16.4µM*	0.0%	.	-1.0%	?
CCOC(=O)C1=CCC(C(C)(C)C)N(S(=O)(=O)c2ccc(C)cc2)C1 (centres undefined)	?	?	.	58.8	-5.5%	-21.9%
CCCCCCN	.	.	3.1%	.	.	.
SMILES	TDP1 cell CPT	DT40 TDP1 no CPT	TDP1 block	IL-1B inflam inh	HepG2 viability	TGFb inhibitor
COc1ccc(C(=O)OCC(=O)NC(=O)NC2CCCC2)cc1OC	?	-16.7%	0.4%	10.0	4.9%	-4.2%
CC12C=C(/C=C/CCc3ccco3)C(C)(C1)[C@H](CCc1ccco1)CC2=O (some centres undefined)	.	.	3.7%	.	.	.
C[C@]12CC[C@H](O)CC1=C[C@H](O)C1C2CC[C@@]2(C)C1CC[C@@]2(O)C#Cc1ccc(CN)cc1 (some centres undefined)	-24.7%	?	.	10.5	-8.6%	-3.6%
CN(C)CCCNc1ncnc2oc(-c3ccccc3)c(-c3ccccc3)c12	?	?	.	-82.7*	0.0%	-19.6%
CCO[C@@H]1OC(C(=O)NCc2nc3ccccc3[nH]2)=C[C@H](C2CC2)[C@H]1CCCO	4.61µM*	2.91µM*	5.1%	18.2	-4.4%	-13.1%
CCn1c(C)c(/C=N/Nc2nc3ccccc3s2)c2ccccc21	17.8µM*	17.8µM*	7.7%	?	-51.5%	-2.6%
Cc1ccc(NC(=O)C(=O)NCC(c2cccnc2)N2CCN(c3ccccc3F)CC2)cc1Cl (centres undefined)	20.6µM*	23.1µM*	-1.3%	.	-8.6%	-1.6%
Cc1cccc(Nc2nc(N)nc(CN3CCN(c4ccc(F)cc4)CC3)n2)c1	18.4µM*	16.4µM*	6.2%	?	-39.2%	?
Cn1c(Cn2nnc3ccccc32)nnc1SCC(N)=O	-16.1%	-11.5%	7.3%	23.8	-2.4%	10.7%
COc1cccc(NC(=O)COC(=O)c2c(NC(C)=O)sc(C)c2C)c1	-23.7%	3.7%	0.2%	0.0	-1.0%	-1.9%
COc1ccc(/C=C/c2cnc3ccccc3n2)cc1OC	?	20µM*	.	.	-35.3%	-4.2%
COc1ccc(NC(=O)c2c(NCc3cccs3)sc3c2CCCCC3)cc1	9.2µM*	9.2µM*	6.6%	.	-9.0%	?
CC(CCc1ccc(O)cc1)NCCC(c1ccccc1)c1ccccc1 (centres undefined)	?	5.17µM*	4.8%	-29.5	-88.0%	?
COc1ccccc1-c1sc2ccccc2c1-c1ccc(OCCN2CCCCC2)cc1	18.4µM*	14.6µM*	5.6%[56.1 µM]	-21.0	11.2µM*	?
O=C(c1ccc(Cl)cc1)C1CCN(C(=S)Nc2ccccc2)CC1	-17.4%	16.4µM*	.	-10.8	-15.9%	?
Cc1ccc(Nc2nc(N)nc(CN3CCN(c4ccccc4F)CC3)n2)cc1	?	?	12.0%	-13.4	-42.1%	?
CCN(Cc1ccncc1)C(=O)C1CCC(=O)N(Cc2ccc(Cl)cc2)C1 (centres undefined)	-1.8%	5.5%	-0.5%	11.3	1.6%	3.0%

Screening results: PubChem, National Center for Advancing Translational Sciences (NCATS)
